High-throughput results from PubChem.
Only some compounds are listed: those with a hit (about 1.6% of all), similar ones and a draw of the others.
KCNQ2 inh = KCNQ2 (rat) channel inhibition; B-score at 10 µM; AID 2156; O88943; CHO-K1 KCNQ2, FluxOR thallium flux, 20 min; stronger effect = lower value; hit rate 1.1% among 310,000;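 active = fluorescence ratio B-score at most minus 3 library SDs, with starting brightness B-score within 2 library SDs, cut at about -5.5 in these data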
Target sequence (O88943 whole entry, looked up): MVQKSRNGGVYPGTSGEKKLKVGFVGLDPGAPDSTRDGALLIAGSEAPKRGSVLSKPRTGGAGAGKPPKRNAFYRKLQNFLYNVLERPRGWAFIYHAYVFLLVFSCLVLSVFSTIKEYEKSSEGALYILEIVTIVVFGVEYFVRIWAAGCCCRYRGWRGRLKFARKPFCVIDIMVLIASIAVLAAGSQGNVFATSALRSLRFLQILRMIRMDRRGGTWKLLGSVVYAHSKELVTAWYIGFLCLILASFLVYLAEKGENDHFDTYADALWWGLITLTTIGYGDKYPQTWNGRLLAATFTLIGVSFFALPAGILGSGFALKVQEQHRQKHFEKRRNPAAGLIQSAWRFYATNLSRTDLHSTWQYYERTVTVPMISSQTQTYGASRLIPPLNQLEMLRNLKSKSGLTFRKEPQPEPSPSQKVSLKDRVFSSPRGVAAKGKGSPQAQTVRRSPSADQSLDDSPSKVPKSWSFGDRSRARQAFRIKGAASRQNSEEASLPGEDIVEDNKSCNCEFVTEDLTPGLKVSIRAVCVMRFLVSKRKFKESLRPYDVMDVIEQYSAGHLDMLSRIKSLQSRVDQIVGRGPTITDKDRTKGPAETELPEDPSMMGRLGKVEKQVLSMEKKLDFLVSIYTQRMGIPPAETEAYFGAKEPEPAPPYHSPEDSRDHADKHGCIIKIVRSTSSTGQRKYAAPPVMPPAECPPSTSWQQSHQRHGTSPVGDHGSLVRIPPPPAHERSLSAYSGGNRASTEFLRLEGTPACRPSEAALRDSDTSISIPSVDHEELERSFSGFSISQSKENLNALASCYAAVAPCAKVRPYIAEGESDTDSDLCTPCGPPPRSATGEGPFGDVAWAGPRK
KCNQ2 pot = KCNQ2 (rat) channel potentiation; hit rate 0.54% among 310,000; B-score at 10 µM; O88943; CHO-K1 KCNQ2, FluxOR thallium flux fluorescence; stronger effect = higher value;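 active = fluorescence ratio B-score at least 3 SD of library B-scores, with initial fluorescence B-score within 3 of them, cut at about 5.3 in these data; same plate scores as AID 2156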;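 also: B-score of peak minus minimum over baseline fluorescence ratio after K+ and Tl+ stimulus; positive B-score means potentiation of KCNQ2 with more thallium influx and brighter signal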
Kir21 confirm = confirmation of mouse Kir2.1 potassium channel inhibitors; shares compounds with KCNQ2 pot; Tl flux remaining, % of negative control (stronger effect = lower value), % at 10 µM; hit rate 41% among 2,300; Kir2.1-expressing cells, FluxOR thallium flux fluorescence; stronger effect = lower value; AID 2032;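 active = Primary-screen hit whose thallium flux fell at least 3 control SD below untreated wells in both duplicates, with normal baseline fluorescence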;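 also: 0% = blank wells without stimulus and 100% = stimulated no-compound controls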
HEK293 Tl flux = counter-screen for Kir2.1 inhibitors: effect in parental HEK293 cells; shares compounds with KCNQ2 pot; FluxOR thallium flux fluorescence; 0% = unstimulated blank wells; FluxOR signal as % of negative control (100 = no effect), % at 10 µM; hit rate 19% among 2,300;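 active = dye signal at least 3 control SD above or below untreated wells in both duplicates, raw fluorescence within 3, either direction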;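 also: percent is based on the flux ratio of peak minus minimum fluorescence over baseline F0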
CHO-K1 Tl ctr = alters thallium flux in parental CHO-K1 cells, KCNQ2 counter-screen. shares compounds with KCNQ2 pot. FluxOR thallium flux fluorescence; zero = vehicle mean+3SD, 100% = vehicle-minus-blank window. activity increase over 3SD of controls, % at 10 µM. hit rate 43% among 1,200;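 active = signal rise of at least 3 SD above the untreated control mean, in both duplicate wells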;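 also: counter screen of KCNQ2 potentiator hits so any rise reflects channel-independent effects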
KCNQ1 sel pot = selectivity of KCNQ2 potentiators: effect on human KCNQ1; AID 2283; hit rate 28% among 1,200; shares compounds with KCNQ2 pot; CHO KCNQ1 stable, FluxOR thallium flux fluorescence; beyond 3SD, as % of vehicle-control signal; activation over 3SD threshold, % at 10 µM;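 active = fluorescence ratio rise of at least 3 SD of vehicle wells above their mean, in both replicate wells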;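 also: 0% = vehicle mean plus 3 SD and 100% = vehicle minus unstimulated blank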
KCNQ2 pot conf = confirmation of rat KCNQ2 potassium channel potentiators | CHO-KCNQ2 cells, FluxOR thallium flux fluorescence | potentiation, less the hit threshold, % at 10 µM | hit rate 68% among 1,200 | shares compounds with KCNQ2 pot;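 active = fluorescence ratio rising 3 SD or more over the vehicle control mean in both replicates, plus primary screen hit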;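 also: peak minus minimum thallium fluorescence divided by baseline after K/Tl stimulus; 0% = vehicle mean plus 3 SD and 100% = vehicle minus unstimulated blank difference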
Kir2-1 sel = mouse Kir2.1 off-target activity of KCNQ2 potentiators; activity over 3SD threshold, % at 10 µM; hit rate 2% among 1,200; shares compounds with KCNQ2 pot; AID 2345; HEK293 Kir2.1, FluxOR thallium flux fluorescence;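 active = fluorescence ratio rise of at least 3 SD above the vehicle-control mean, seen in both replicates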;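 also: 0% = vehicle mean plus 3 SD and 100% = vehicle minus no-stimulus blank window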
KCNQ2 W236L MoA = KCNQ2 potentiators acting on retigabine-insensitive rat KCNQ2 W236L mutant | hit rate 10% among 940 | shares compounds with KCNQ2 pot | CHO KCNQ2-W236L, automated patch clamp current | current increase over 3SD of negative controls (%), stronger effect = higher value, % at 25 µM;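 active = current increase at least 3 SD of the untreated controls above them in both duplicate recordings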
* hit, by the source's call; i = inactive; x = not tested or not shown.

SMILES | KCNQ2 inh | KCNQ2 pot | Kir21 confirm | HEK293 Tl flux | others
COc1ccc(NC(=O)/C(Cl)=C(/Cl)S(=O)Cc2ccccc2)cn1 (configuration not stated) | i | 12.3* | i | 63.5%* | CHO-K1 Tl ctr=0.3*;KCNQ1 sel pot=-14.7;KCNQ2 pot conf=11.6*;Kir2-1 sel=-44.9;KCNQ2 W236L MoA=3.2%*
CCOC(OCC)c1cn(Cc2ccc(C(=O)c3ccccc3)cc2)nn1 | i | x | x | x
CN1C(CC(=O)Nc2ccc(Cl)cc2Cl)c2ccccc2CC1(C)C (configuration not stated) | i | x | x | x
CSc1ccc(/C=C(/NC(=O)c2ccco2)C(=O)N2CCCCC2)cc1 | i | x | x | x
COc1ccc2c(c1)C(=NNc1ccc(C(=O)O)cc1)c1cc(OC)ccc1-2 | i | 7.55* | i | i | CHO-K1 Tl ctr=-15.1;KCNQ1 sel pot=-17.0;KCNQ2 pot conf=-17.6;Kir2-1 sel=-30.7
S=c1nc(Cc2ccccc2)[nH]c2ccccc12 | i | 11.2* | i | 323.0%* | CHO-K1 Tl ctr=45.3*;KCNQ1 sel pot=-13.4;KCNQ2 pot conf=40.4*;Kir2-1 sel=-29.6;KCNQ2 W236L MoA=i
COc1ccc(C)cc1NC(=O)C(OC(=O)CNC(=O)c1ccc(Br)cc1)c1ccccc1 (configuration not stated) | i | x | x | x
COc1ccc(C(=O)CSc2nc3ccc([N+](=O)[O-])cc3[nH]2)cc1 | i | x | x | x
Cc1sc2nc(SCc3ccccc3)n(Cc3ccco3)c(=O)c2c1C | i | x | x | x
CCOC(=O)N1CCN(c2cc(=O)n(-c3cccc(C)c3)c(=O)[nH]2)CC1 | i | 0.9 | x | x
CN(C)c1ccc(C2Nc3ccccc3C(=O)N2NS(C)(=O)=O)cc1 (configuration not stated) | i | x | x | x
O=C(c1ccc(OC2CCN(Cc3ccccn3)CC2)cc1)N1CCCCO1 | i | x | x | x
COC(=O)c1ccc(NC(=S)NCCCn2ccnc2)cc1 | i | x | x | x
Fc1ccc(-c2csc(NC(=S)Nc3ccccc3)n2)cc1 | i | 8.78* | i | i | CHO-K1 Tl ctr=26.5*;KCNQ1 sel pot=-15.3;KCNQ2 pot conf=-8.6;Kir2-1 sel=-36.0;KCNQ2 W236L MoA=i
COc1cccc(CC(=O)Nc2ccccc2N2CCCC2)c1 | i | 6.14* | 49.5%* | i | CHO-K1 Tl ctr=-9.4;KCNQ1 sel pot=18.3*;KCNQ2 pot conf=17.4*;Kir2-1 sel=-91.8;KCNQ2 W236L MoA=i
O=C(C(Cc1ccccc1)n1cccc1)N1CCN(Cc2ccccc2)CC1 (configuration not stated) | i | x | x | x
NS(=O)(=O)c1ccc(NC(=O)CSc2nc(Nc3ccccc3)nc(N3CCOCC3)n2)cc1 | i | x | x | x
CC(=O)c1c(C)[nH]c(-c2ccccc2)nc1=S | i | 5.98* | i | 167.5%* | CHO-K1 Tl ctr=41.2*;KCNQ1 sel pot=-4.4;KCNQ2 pot conf=-2.3;Kir2-1 sel=-24.1;KCNQ2 W236L MoA=i
COc1cccc(C(=O)NNC(=O)C(=O)Nc2cccc3ccccc23)c1 | i | 12.8* | i | i | CHO-K1 Tl ctr=-10.0;KCNQ1 sel pot=8.8*;KCNQ2 pot conf=-11.6;Kir2-1 sel=-26.8
CCOc1cc(CNc2nn[nH]n2)ccc1OCC(=O)NC(C)(C)C | i | x | x | x
Cc1ccc(C)c(N2C(=O)c3cc(N4CCOCC4)c([N+](=O)[O-])cc3C2=O)c1 | i | 0.85 | x | x
COCC(=O)NC(c1ccccc1)c1ccccc1 | i | 7.99* | i | i | CHO-K1 Tl ctr=-18.7;KCNQ1 sel pot=-32.8;KCNQ2 pot conf=-15.3;Kir2-1 sel=-35.6
O=C(NCC(c1ccco1)N1CCc2ccccc2C1)c1c(F)cccc1F (configuration not stated) | i | 0.53 | x | x
Cc1ccc(N2CCN(c3ncccc3[N+](=O)[O-])CC2)c(C)c1 | i | x | x | x
COc1ccc(C(=O)NCCS(=O)(=O)N2CCc3ccccc3C2)cc1 | i | 0.46 | x | x
SMILES | KCNQ2 inh | KCNQ2 pot | Kir21 confirm | HEK293 Tl flux | others
CCOC(=O)c1oc2ccccc2c1NC(=O)CCl | i | x | x | x
COC(=O)c1cc(=O)n(Cc2cccs2)c(=Nc2ccccc2)s1 | i | x | x | x
CCCc1sc(N/N=C/c2ccccn2)nc1-c1ccc(F)cc1 | i | 5.76* | i | i | CHO-K1 Tl ctr=-5.9;KCNQ1 sel pot=11.8*;KCNQ2 pot conf=-22.8;Kir2-1 sel=-31.4
O=C(Nc1cccc(-c2csc(Nc3cccc(C(F)(F)F)c3)n2)c1)c1ccccc1 | i | 1.29 | x | x
C=CCn1c(=S)[nH]c2scc(-c3cccs3)c2c1=O | i | 25.1* | i | 512.0%* | CHO-K1 Tl ctr=11.7*;KCNQ1 sel pot=-12.9;KCNQ2 pot conf=106.4*;Kir2-1 sel=-2.8;KCNQ2 W236L MoA=i
COc1ccc(OC)c(NC2c3ccccc3C(=O)N2c2cccnc2)c1 (configuration not stated) | i | x | x | x
CN(CCOC(=O)c1ccc2c(c1)OCCO2)Cc1ccccc1 | i | x | x | x
COc1ccc(C(=O)NC=C2C(=O)OC(C)(C)OC2=O)cc1 | i | 0.1 | x | x
CCN(Cc1ccccc1)C(=O)COC(=O)c1cc(Cl)nc(Cl)c1 | i | x | x | x
Cc1ccc(OCC(=O)NC2CCCCCC2)cc1C | i | 6.52* | i | i | CHO-K1 Tl ctr=-3.4;KCNQ1 sel pot=-16.0;KCNQ2 pot conf=2.0*;Kir2-1 sel=-41.9;KCNQ2 W236L MoA=i
O=C(CCNC(=O)c1ccc([N+](=O)[O-])cc1)Nc1ccc(S(=O)(=O)N2CCOCC2)cc1 | i | 0.1 | x | x
CCOC(=O)C1CCCN(C(=O)COc2ccc(S(=O)(=O)N(CC)c3ccccc3)cc2)C1 (configuration not stated) | i | 1.09 | x | x
COCC(C)NCc1cccc2ccccc12 (configuration not stated) | i | 2.46 | x | x
CCCOc1ccc(OCCOCCN2CCc3ccccc3C2)cc1 | i | 0.21 | 60.5%* | i
Brc1csc(/C=N/Nc2nc3ccccc3s2)c1 | i | 0.57 | x | x
O=C(NC(Cc1ccccc1)C(=O)NCCc1ccccn1)c1ccccc1 (configuration not stated) | i | 1.32 | x | x
N#CCSc1nc2c(c(=O)n1Cc1ccco1)C1(CCCC1)Cc1ccccc1-2 | i | x | x | x
CC(C)c1ccc(NC(=O)C2CC2c2ccccc2)cc1 (configuration not stated) | i | 17.4* | i | i | CHO-K1 Tl ctr=19.6*;KCNQ1 sel pot=-8.7;KCNQ2 pot conf=28.1*;Kir2-1 sel=-23.9;KCNQ2 W236L MoA=i
CC1CC(C)CN(CCOc2ccc(Br)cc2)C1 (configuration not stated) | i | 0.33 | x | x
CC[C@@H](C)[C@H](NC(=O)OC(C)(C)C)c1nnc(S(=O)(=O)Cc2cc(C)ccc2C)o1 | i | x | i | i
O=C(Cc1ccccc1)Nc1nc(-c2cccc([N+](=O)[O-])c2)cs1 | i | 1.4 | x | x
CCSc1nc(O)cc(=O)[nH]1 | i | x | x | x
Cc1ccc(S(=O)(=O)N2c3ccccc3OCC2c2ccccc2)cc1 (configuration not stated) | i | x | x | x
